Data: the supplement of paper PMC10338343
± gives the standard deviation. Whole data set: some 6,200 sequences, median “pre-steady-state target cleavage rate” near 0.29, cut for the highest 2% near 2. The sample as a whole holds a higher share of the highest values than the screen did.

Each sequence was assayed on MIWI (PIWIL1) piRISC loaded with piRNA #1 (30 nt) (assay: pre-steady-state target cleavage rate (min^-1); MIWI and MILI are mouse PIWI proteins and EfPiwi is from a freshwater sponge; tags in brackets are library labels; higher = faster piRNA-guided slicing of the target). Conditions: guide: piRNA #1 5'p-UGAGGUAGUAGGUUGUAUAGUAUCCAGAGG; auxiliary factor: 500 nM mouse GTSF1.
Experimental: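 Cleave-'n-Seq: a library of target RNAs (target site embedded in constant flanks, ACAGCATTCCGCGTTAGTGATATCCG... 5' flank; DNA-blocked outside the site) at 0.1 nM was incubated with 1 nM active mouse MILI or MIWI piRISC (synthetic 5'-monophosphorylated piRNA guide) with or without 500 nM mouse GTSF1 at 33 °C for 1 min to 16 h. Uncleaved targets were sequenced and normalised to non-target controls, and the pooled three trials were fitted to a burst-and-steady-state model to give the pre-steady-state cleavage rate (min^-1; k3 is constrained to at most 1e-4). Sequence is the target site only; target names encode pairing extent (gX:gY) and contiguous / 1-mismatch / 2-mismatch / bulge geometry. Fits with R² ≤ 0 are excluded.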

Sequence	pre-steady-state target cleavage rate
GGAGACCUAUGUAUACAACCUACUACCUGCA	0.0855 ± 0.011
GCUUCUGGAUACUAUACAACCUACUACCUCA	1.94 ± 0.091
GCUCUGGUUACUAUUCAACCUACUACCUCA	1.88 ± 0.12
GGUCUGGAUACUAUACUUCCUACUACCUCA	0.248 ± 0.029
GGUCAGCAUACUAUACAACCUACUACCUCA	1.81 ± 0.096
GGACUGGCAUACUAUACAACCUACUACCUCA	1.68 ± 0.12
GCUCAGGAUACUAUUCAACCUACUACCUCA	2.09 ± 0.13
GGAGUGGUUACUAUAGAACCUACUACCUCA	1.24 ± 0.08
GGAGUGGAUACUAUACUACCUACUACCUGA	0.329 ± 0.052
GGAGAGGAUACGUAUACAACCUACUACCUCA	0.484 ± 0.047
GGACUGGAAACUAUAGAACCUACUACCUCA	1.13 ± 0.08
CUCUCUGGAUACUAUACAACCUACUACCUCA	2.1 ± 0.13
GGAGUGAUACUAUACAACCUACUACCUCA	1.77 ± 0.11
GCACUGGUUACUAUACAACCUACUACCUCA	1.84 ± 0.11
GCUCUGGAUACUAUCAACCUACUACCUCA	1.78 ± 0.12
GCUCACCAUACUAUACAACCUACUACCUCA	1.87 ± 0.13
CCUCUGGAUACUAUACAACCUACUUACCUCA	2.2 ± 0.14
GCUCUGGAUACUAUCCAACCUACUACCUCA	2.05 ± 0.14
CGCUCUGGAUACUAUACAACCUACUACCUCA	2.27 ± 0.14
GGUCUGGAUACUAUCCAACCUACUACCUCA	1.96 ± 0.14
GGUCUGGAUACUAUAUAACCUACUACCUCA	1.86 ± 0.1
CCUCUGGAUACUAUACAACCUACUACCUCU [g2:g30:cont:t1U]	2.36 ± 0.14
GGACUCGAUACAAUACAACCUACUACCUCA	1.46 ± 0.095
GGAGACCUAACUAUACAACCUAGUUCCUCA	0.0155 ± 0.0059
GCUCCUGGAUACUAUACAACCUACUACCUCA	2.13 ± 0.11

Sequence	pre-steady-state target cleavage rate
GGUGUGGAUACUAUACAACCUACUACCUGA	0.419 ± 0.069
GCUCUGGAUACUAUACAACCUACUACCUCC [g2:g29:cont:t1C]	2 ± 0.13
GCUCGUGGAUACUAUACAACCUACUACCUCA	1.85 ± 0.095
CCUCUGGAUACUAUACAACCUACCUACCUCA	1.8 ± 0.11
GCCUGGAUACUAUACAACCUACUACCUCA	1.87 ± 0.11
GGAGUGGAUACUGAUACAACCUACUACCUCA	1.3 ± 0.098
GCUCUGGAUACUAAUACAACCUACUACCUCA	1.49 ± 0.09
GGUCUGGAUACUAUACAACUUACUACCUCA	0.481 ± 0.028
GGACUGGAUACGAUACAACCUACUACCUCA	1.64 ± 0.1
GGAGACCUAAAUAUACAACCUACUACCUCA	0.106 ± 0.021
CCUCUGCAUACUAUUCAACCUACUACCUCA	2.21 ± 0.14
GGAGACCAUACUAAUACAACCUACUACCUCA	0.978 ± 0.08
GGUCUGGAUAUUAUACAACCUACUACCUCA	1.98 ± 0.12
CCUCUGGAUACUAUACAACCUACUACUCA	1.76 ± 0.15
GCUGUGGAUACUAUACAACCUACUACCUGA	0.776 ± 0.18
GCUCUGGAUACUUAUACAACCUACUACCUCA	1.53 ± 0.084
GGAGGGGAUACUAUACAACCUACUACCUCA	1.51 ± 0.069
GGUCUGCAUUCUAUACAACCUACUACCUCA	1.51 ± 0.11
GGAGACCUAACUAUACUAGCUACUACCUCA	0.0132 ± 0.006
GGACUGGAUACUAUACCACCUACUACCUCA	1.17 ± 0.082
GCUCUGGAUACUAUACAACCUACUACCUCA [g2:g29:cont:t1A]	1.89 ± 0.1
CCUCUGGAUACCUAUACAACCUACUACCUCA	1.18 ± 0.072
GCUGUGGUUACUAUACAACCUACUACCUCA	2 ± 0.13
GGAGACCUUACAAUAGAACCUACUACCUCA	0.167 ± 0.022
CCUCUGGAUACUAUACAACCUACUACCCUCA	1.38 ± 0.097

Sequence	pre-steady-state target cleavage rate
GGAGACCUAUCUAUAGAACCUAGUACCUCA	0.0363 ± 0.0089
GGAGUGGAUACUAUACAACCUACAACCUCA	0.314 ± 0.037
CCUCUGGAUACUAUAGAACCUACUACCACA	0.372 ± 0.042
GGACUGGAUACUAUCCAACCUACUACCUCA	1.76 ± 0.11
CCUCUGCGAUACUAUACAACCUACUACCUCA	2.19 ± 0.12
GGACUUGGAUACUAUACAACCUACUACCUCA	1.78 ± 0.11
CCUCUGGAUAGUAUACAACGUACUACCUCA	0.0367 ± 0.011
GCUCAGGAUACUUUACAACCUACUACCUCA	1.81 ± 0.11
CCUCUCGAUACUAUUCAACCUACUACCUCA	2.27 ± 0.15
GGACUCGAUACUAUACAACCUACUACCACA	0.579 ± 0.063
GGAGACCAUUCUUUACAACCUACUACCUCA	0.387 ± 0.059
CCUCUGCUUACUAUACAACCUACUACCUCA	2.19 ± 0.15
GCUCUGGAUAGUAUACAACCUACUACCUGA	0.324 ± 0.045
CGUCUGGAUACUAUACAACCUACUACCUGA	0.517 ± 0.044
CCUCUGGUUACUAUACAACCUACUACCACA	1.79 ± 0.14
GGAGACCUAACUUAUACAACCUACUACCUCA	0.23 ± 0.041
GGAGUGGUUACUAUACAACCUAGUACCUCA	0.371 ± 0.05
GGUCUGGAUACUAUACAACCUACUACCUCCA	2.06 ± 0.12
GGAGAUGAUACUAUACAACCUACUACCUCA	1.86 ± 0.095
GCUCUGAAUACUAUACAACCUACUACCUCA	1.89 ± 0.12
GGAGACCUAACUAUACAACCUACUACCCCA	0.867 ± 0.099
GCUCAGGAUACUAUACAUCCUACUACCUCA	1.85 ± 0.099
CCACUGGAUACUAUACAACCUACUACCUCA	1.8 ± 0.11
